The results in this text go back to PubChem BioAssay (NCATS).

Results filed as inconclusive are left out. Active and inactive are the calls of the source. Unless noted, calls come from the whole dose curve; as a rule, active = well fitted curve in the direction sought with a large enough effect; inconclusive = small, poorly fitted or top-dose-only effect, or another doubt; inactive = no such curve, though single readings can be large; an effect the other way counts as inactive or inconclusive.

In assay [1] the target is ATP-dependent 6-phosphofructokinase (Trypanosoma brucei brucei) (UniProt O15648). The assay is described as follows: qHTS Assay to Find Inhibitors of T. brucei phosphofructokinase: hit validation (AID 492961).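 Note: luminescence reports ADP formed as PFK phosphorylates fructose-6-phosphate with ATP; series mostly up to about 51 µM; % is set by controls: 0 for no effect and ±100 for the full control effect.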 The method, boiled down:
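ADP-Glo luminescence read-out of ADP formed by 1.25 nM PFK from 0.1 mM ATP and 0.5 mM F6P (TEA pH 8.0, 45 min, RT). Compounds titrated; activity normalized to no-enzyme and full-enzyme controls.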

A short description of assay [2]: Validation screen for small molecules that induce genotoxicity in human embryonic kidney (HEK293T) cells expressing luciferase-tagged ELG1 (AID 493106). Note: 0% is about no effect. The method, boiled down:
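Cells were dispensed at 2,000 per well, then 23 nL compound or DMSO was pinned in. After 16 hr at 37 °C and 5% CO2, ONE-Glo reagent was added. Luciferase activity was measured following 30 min at room temperature.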

For assay [3], the target named is ATPase family AAA domain-containing protein 5 (Homo sapiens) (UniProt Q96QE3). The assay is described as follows: Validation screen for small molecules that inhibit ELG1-dependent DNA repair in human embryonic kidney (HEK293T) cells expressing luciferase-tagged ELG1 (AID 493107).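 Note: cells co-treated with the DNA-damaging agent 5-fluorouridine alongside compound; series mostly up to about 46 µM; % is set by controls: 0 for no effect and ±100 for the full control effect; inhibitors lower the ELG1-luciferase luminescence signal; nearly all actives have a fitted effect of over 70% in size.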 The method, boiled down: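 Cells are dispensed in 1536-well format, then 5-fluorouridine and compound are pinned in. After a 16 hr incubation at 37 °C and 5% CO2, ONE-Glo is added and luciferase measured on a CCD imager.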

In assay [4] the target is Thyrotropin-releasing hormone receptor (Homo sapiens) (UniProt P34981). The assay is described as follows: qHTS for Small Molecule Agonists and Allosteric Enhancers of Human TRH Receptor: Validation Screen for Agonists (AID 493127;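 active = calcium activation more than 3 SD above the typical response in the agonist read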;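 note: intracellular calcium rise by fluo-8 fluorescence before TRH EC20 addition; 0% is about no effect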). As to conditions: TRH receptor agonist cell assay; at 2 µM; stronger effect = higher value. The method, boiled down: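 Compounds are added by online pintool to dye-loaded TRHR cells while fluorescence is recorded every second. A rise in calcium signal during the agonist read marks activation; a later 10 nM TRH addition (EC20) serves the separate enhancer mode.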

Assay [5] is described as follows: Nrf2 qHTS screen for inhibitors: Validation (AID 493153; active = well fitted inhibition curve with a large enough effect in the main read-out, with a control signal flat, not every such curve was filed as active). As to conditions: Potency: luciferase luminescence; viability change: measured here: cytotoxicity max response. The method, boiled down:
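A549 ARE_Fluc, 5% FBS OPTI-MEM; cpd titration, 18-24 h, 37°C/5% CO2. Read 1: CellTiter-Fluor (Ex 405/Em 525), cytotox. Read 2: luciferase lum, Nrf2 activity.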

The nature of assay [6]: qHTS for Inhibitors of Cell Surface uPA Generation: Validation Assay (AID 493164).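 Note: RAW 264.7 macrophage cells exposed to compound for 18 h; 0% is about no effect.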 The method, boiled down:
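ATP-Lite luminescence read-out: ATP remains high when uPA activity-dependent LF translocation into the cytoplasm is blocked. RAW 264.7 cells, 18 h compound exposure at 37 C; 7-point titration, 2.45 nM to 38.3 uM final.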

Assay [7] has as its target Galactokinase (Homo sapiens) (UniProt P51570). Nature of the assay: qHTS Validation Assay for Inhibitors of Human Galactokinase (GALK) (AID 493189). Note: 0% is about no effect. The method, boiled down: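 GALK (5 nM) with 35 uM ATP and 100 uM galactose in HEPES pH 8.0 with MgCl2, NaCl, DTT and BSA. Reaction ran 1 h at room temperature. Residual ATP read by Kinase-Glo Plus luminescence.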
Assay [8] in a line: Validation screen for small molecules that induce DNA re-replication in SW480 colon adenocarcinoma cells (AID 504364). Note: 0% is about no effect. The method, boiled down:
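Image-based qHTS: compounds were incubated with SW480 cells for 48 hr, nuclei stained with Hoechst, and per-nucleus fluorescence intensity scanned to flag cells with excess DNA content.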

For assay [9], the target named is Peptidyl-prolyl cis-trans isomerase NIMA-interacting 1 (Homo sapiens) (UniProt Q13526). The assay is described as follows: qHTS Validation Assay to Find Inhibitors of Pin1 (AID 504536; active = well fitted inhibition curve with a large enough effect in the polarisation, with a control signal flat, not every such curve was filed as active; the % refers to the polarisation;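 note: 0% = full Pin1 enzyme wells and -100% = no-enzyme wells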). The method, boiled down: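 Fluorescence polarization competition: compounds (titration) displace HiFluor-488-labeled Pin1-1b peptide from Pin1 (0.3 uM final) in pH 7.5 HEPES buffer with DTT, 10 min at room temperature; %Activity normalized to no-enzyme wells, curves fitted.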

Assay [10] concerns the target phosphoglycerate mutase (Leishmania major) (UniProt Q4Q090). Nature of the assay: qHTS Validation Assay to Find Inhibitors of Phosphoglycerate Mutase (AID 504548). Note: series mostly up to about 58 µM; % is set by controls: 0 for no effect and ±100 for the full control effect. The method, boiled down: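 Lm PGAM 1.25nM final; 100 mM TEA pH 7.6, 5 mM MgCl2, 0.01% Tween-20; 45 min RT; Kinase-GloPlus, 10 min; end-point luminescence. Enzyme-free wells as negative controls.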
Assay [11] has as its target Ubiquitin carboxyl-terminal hydrolase 1 (Homo sapiens) (UniProt O94782). Nature of the assay: Inhibitors of USP1/UAF1: Pilot qHTS (AID 504865).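 Note: rhodamine fluorescence freed from ubiquitin-rhodamine substrate followed over time; top concentration of the series differs between compounds; % is set by controls: 0 for no effect and ±100 for the full control effect; nearly all actives have a fitted effect of over 35% in size.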 The method, boiled down:
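USP1/UAF1 complex at 1 nM preincubated 15 min at room temperature with compound, then Ub-Rho substrate added at 150 nM final. Fluorescence (480/540 nm) read kinetically in 50 mM HEPES pH 7.8, 0.5 mM EDTA, 1 mM TCEP, 0.1 mg/ml BSA, 0.01% Tween-20.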

The nature of assay [12]: qHTS for Inhibitors of ATXN expression: Validation of Cytotoxic Assay (AID 588349). Note: % is set by controls: 0 for no effect and ±100 for the full control effect. The method, boiled down:
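Titrated compounds are added to cultured HEK293 cells, which are then held at 37 degrees C for 72 hr; loss of intracellular ATP, measured with CellTiter Glo, indicates toxicity.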

Assay [13] is described as follows: qHTS for Inhibitors of ATXN expression: Validation (AID 588378). Note: series mostly up to about 57 µM; % is set by controls: 0 for no effect and ±100 for the full control effect; nearly all actives have a fitted effect of over 75% in size. The method, boiled down: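 HEK293 cells carrying ATXN2-firefly luciferase reporter, treated with compound 24 h at 37 °C. Viability read first by CellTiter-Fluor (405/525 nm), then reporter expression by Bright-Glo luminescence; controls were a known ATXN2 expression inhibitor and a luciferase inhibitor.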

Assay [14] deals with Phosphoglycerate kinase, glycosomal (Trypanosoma brucei brucei) (UniProt P07378). Nature of the assay: qHTS Validation Assay to Find Inhibitors of Phosphoglycerate Kinase (AID 504547).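 Note: control wells lack PGK and mark full inhibition.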 The method, boiled down: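 Luminescence end-point (Kinase-Glo Plus, 10 min) after a 60 min room-temperature coupled reaction. GAPDH at 100nM final supplies 1,3-BPG to PGK. Buffer: 100mM TEA pH 7.6, 5mM MgCl2, 0.01% Tween-20. Wells lacking PGK served as controls.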

In assay [15] the target is DNA dC->dU-editing enzyme APOBEC-3G (Homo sapiens) (UniProt Q9HC16). Nature of the assay: qHTS for inhibitors of Vif-A3G interactions: Validation (AID 588379). Note: 0% is about no effect. The method, boiled down: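 Yellow fluorescence (Ex 488, Em 500-530) of Vif-coexpressing HeLa A3G-eYFP cells, scanned by Acumen cytometer, reports blocked A3G degradation. Cells plated at 700/well overnight at 37 deg C before compound addition, then a further overnight compound incubation at 37 deg C.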
Sequence of DNA dC->dU-editing enzyme APOBEC-3G (Homo sapiens) (Q9HC16 whole entry, looked up): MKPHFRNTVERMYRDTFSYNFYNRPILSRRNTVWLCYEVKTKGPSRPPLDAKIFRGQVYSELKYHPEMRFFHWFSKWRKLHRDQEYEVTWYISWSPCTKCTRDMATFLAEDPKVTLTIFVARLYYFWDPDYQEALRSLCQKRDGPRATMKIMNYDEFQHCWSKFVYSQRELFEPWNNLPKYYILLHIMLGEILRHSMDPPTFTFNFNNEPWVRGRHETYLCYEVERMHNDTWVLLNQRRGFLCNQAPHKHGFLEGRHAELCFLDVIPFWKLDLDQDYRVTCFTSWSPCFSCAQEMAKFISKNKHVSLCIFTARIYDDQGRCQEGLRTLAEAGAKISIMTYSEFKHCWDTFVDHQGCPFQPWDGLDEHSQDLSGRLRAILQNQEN

Sequence of Peptidyl-prolyl cis-trans isomerase NIMA-interacting 1 (Homo sapiens) (Q13526 whole entry, looked up): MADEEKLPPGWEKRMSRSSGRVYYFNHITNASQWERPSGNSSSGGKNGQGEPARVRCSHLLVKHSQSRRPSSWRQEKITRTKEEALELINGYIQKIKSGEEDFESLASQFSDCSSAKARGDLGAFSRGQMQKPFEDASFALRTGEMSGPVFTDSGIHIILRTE
Sequence of Ubiquitin carboxyl-terminal hydrolase 1 (Homo sapiens) (O94782 whole entry, looked up): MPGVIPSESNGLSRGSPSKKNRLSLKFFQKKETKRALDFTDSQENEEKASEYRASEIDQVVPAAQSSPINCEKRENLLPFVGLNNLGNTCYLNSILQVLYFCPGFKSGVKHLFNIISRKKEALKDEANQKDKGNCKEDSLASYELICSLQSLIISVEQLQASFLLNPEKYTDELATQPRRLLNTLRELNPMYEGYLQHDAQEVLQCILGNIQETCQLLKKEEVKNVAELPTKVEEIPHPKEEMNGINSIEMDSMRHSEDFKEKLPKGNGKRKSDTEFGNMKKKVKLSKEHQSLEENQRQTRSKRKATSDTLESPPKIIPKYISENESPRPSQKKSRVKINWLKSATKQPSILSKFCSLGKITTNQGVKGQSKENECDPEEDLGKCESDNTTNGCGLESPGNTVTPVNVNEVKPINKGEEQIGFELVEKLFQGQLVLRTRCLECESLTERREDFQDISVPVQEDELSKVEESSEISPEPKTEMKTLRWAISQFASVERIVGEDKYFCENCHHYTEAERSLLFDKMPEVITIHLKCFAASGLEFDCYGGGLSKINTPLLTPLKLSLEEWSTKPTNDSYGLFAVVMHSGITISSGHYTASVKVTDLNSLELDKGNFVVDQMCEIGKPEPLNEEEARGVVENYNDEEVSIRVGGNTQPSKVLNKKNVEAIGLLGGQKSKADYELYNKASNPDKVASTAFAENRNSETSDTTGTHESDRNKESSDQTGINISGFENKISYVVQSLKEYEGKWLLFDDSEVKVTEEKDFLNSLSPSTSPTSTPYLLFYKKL
Sequence of Thyrotropin-releasing hormone receptor (Homo sapiens) (P34981 whole entry, looked up): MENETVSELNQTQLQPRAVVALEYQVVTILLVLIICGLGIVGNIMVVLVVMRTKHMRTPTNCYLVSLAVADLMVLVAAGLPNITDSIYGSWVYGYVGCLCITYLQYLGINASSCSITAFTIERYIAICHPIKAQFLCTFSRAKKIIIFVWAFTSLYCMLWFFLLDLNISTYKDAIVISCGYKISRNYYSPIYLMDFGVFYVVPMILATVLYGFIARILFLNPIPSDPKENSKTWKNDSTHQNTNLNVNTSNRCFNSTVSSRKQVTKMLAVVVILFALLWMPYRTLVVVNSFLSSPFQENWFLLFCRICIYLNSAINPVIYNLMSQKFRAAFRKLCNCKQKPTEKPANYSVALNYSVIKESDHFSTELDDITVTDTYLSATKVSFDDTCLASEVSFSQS
Sequence of ATPase family AAA domain-containing protein 5 (Homo sapiens) (Q96QE3 whole entry, looked up, the tested form may be a part): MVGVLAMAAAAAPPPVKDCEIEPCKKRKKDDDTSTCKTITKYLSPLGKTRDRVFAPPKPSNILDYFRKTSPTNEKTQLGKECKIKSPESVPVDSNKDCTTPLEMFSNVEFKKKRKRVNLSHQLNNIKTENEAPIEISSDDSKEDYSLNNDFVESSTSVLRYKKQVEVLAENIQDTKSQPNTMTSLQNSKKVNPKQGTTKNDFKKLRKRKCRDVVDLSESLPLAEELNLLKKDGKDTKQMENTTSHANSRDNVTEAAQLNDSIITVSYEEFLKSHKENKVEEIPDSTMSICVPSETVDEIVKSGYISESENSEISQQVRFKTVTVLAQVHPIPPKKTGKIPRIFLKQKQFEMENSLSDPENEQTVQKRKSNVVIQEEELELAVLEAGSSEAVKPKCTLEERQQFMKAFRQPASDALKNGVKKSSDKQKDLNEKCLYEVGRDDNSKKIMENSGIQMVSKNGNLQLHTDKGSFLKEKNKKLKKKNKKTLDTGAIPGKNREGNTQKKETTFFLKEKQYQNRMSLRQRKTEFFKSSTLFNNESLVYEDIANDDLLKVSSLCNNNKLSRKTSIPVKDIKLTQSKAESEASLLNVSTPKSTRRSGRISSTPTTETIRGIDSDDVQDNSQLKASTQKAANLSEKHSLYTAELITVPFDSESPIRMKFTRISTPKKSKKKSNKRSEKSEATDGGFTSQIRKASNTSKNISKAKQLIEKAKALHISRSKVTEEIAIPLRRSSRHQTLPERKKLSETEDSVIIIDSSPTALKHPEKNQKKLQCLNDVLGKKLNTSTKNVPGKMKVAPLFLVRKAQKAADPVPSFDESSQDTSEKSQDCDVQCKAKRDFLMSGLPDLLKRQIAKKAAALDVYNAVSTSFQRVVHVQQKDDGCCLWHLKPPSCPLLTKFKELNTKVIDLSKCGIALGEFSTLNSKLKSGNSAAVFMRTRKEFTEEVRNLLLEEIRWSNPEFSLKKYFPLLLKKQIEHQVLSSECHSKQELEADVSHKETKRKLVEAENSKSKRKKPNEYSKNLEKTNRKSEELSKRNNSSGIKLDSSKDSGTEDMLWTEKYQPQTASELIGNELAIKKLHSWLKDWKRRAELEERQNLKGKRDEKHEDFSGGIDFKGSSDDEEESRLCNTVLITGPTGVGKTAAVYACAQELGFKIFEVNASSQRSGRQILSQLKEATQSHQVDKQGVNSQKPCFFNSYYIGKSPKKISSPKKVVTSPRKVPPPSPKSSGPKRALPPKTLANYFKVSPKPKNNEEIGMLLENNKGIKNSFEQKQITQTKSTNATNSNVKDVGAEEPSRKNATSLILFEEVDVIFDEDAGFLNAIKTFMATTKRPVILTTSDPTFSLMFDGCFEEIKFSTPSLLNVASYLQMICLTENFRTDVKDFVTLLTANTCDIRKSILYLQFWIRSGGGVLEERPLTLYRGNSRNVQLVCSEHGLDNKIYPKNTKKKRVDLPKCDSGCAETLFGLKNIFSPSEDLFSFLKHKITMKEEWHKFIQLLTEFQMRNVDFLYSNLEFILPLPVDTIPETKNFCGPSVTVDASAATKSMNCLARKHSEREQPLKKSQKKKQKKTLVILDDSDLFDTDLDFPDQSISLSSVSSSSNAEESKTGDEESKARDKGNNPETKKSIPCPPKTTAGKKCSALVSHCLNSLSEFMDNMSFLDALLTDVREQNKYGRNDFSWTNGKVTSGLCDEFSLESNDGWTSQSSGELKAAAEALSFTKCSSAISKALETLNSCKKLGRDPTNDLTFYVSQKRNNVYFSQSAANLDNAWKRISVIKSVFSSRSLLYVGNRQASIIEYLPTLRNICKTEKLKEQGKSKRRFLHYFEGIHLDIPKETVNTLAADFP
Sequence of ATP-dependent 6-phosphofructokinase (Trypanosoma brucei brucei) (O15648 whole entry, looked up): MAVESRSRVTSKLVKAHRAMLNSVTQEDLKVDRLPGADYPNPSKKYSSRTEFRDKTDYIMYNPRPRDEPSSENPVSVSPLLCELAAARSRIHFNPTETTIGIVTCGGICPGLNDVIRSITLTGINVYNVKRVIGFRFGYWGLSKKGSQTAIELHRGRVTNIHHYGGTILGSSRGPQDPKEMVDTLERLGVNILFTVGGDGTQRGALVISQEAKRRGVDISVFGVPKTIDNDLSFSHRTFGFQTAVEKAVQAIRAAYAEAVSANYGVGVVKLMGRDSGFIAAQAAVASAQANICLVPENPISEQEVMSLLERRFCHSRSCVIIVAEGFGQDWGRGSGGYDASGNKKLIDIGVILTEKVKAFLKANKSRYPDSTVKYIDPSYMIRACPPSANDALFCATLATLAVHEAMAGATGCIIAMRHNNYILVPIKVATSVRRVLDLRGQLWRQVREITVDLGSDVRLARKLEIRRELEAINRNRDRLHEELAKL
Sequence of Galactokinase (Homo sapiens) (P51570 whole entry, looked up): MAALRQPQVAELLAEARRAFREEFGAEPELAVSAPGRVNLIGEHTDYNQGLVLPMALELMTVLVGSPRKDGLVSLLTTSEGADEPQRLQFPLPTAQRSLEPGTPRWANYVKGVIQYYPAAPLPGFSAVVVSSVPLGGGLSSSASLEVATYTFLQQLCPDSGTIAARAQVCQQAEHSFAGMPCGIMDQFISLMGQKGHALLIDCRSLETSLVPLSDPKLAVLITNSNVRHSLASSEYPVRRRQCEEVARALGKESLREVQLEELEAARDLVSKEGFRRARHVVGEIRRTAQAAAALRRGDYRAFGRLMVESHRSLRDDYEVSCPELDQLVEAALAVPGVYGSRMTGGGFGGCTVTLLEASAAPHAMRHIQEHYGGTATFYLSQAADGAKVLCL
Sequence of phosphoglycerate mutase (Leishmania major) (Q4Q090 1-553): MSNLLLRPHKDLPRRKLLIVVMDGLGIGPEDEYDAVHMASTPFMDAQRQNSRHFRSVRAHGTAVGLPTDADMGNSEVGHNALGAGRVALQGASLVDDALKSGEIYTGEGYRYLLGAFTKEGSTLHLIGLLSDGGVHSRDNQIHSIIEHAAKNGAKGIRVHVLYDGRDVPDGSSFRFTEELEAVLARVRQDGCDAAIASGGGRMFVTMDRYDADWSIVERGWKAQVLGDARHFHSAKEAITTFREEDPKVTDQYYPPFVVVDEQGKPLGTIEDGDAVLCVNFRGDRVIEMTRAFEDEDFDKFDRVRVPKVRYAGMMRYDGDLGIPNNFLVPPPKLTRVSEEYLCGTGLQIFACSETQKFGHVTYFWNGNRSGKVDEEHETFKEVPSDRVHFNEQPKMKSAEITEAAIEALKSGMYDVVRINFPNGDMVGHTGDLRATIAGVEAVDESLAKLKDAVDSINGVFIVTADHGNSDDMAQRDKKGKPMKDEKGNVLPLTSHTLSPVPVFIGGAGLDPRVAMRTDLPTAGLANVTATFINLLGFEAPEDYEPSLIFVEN

Regarding `C[N+](C)(C)CCOC(N)=O`, the molecule was called inactive in [1], in assay [6], in assay [7], in [8], in [9] and in assay [10]. Further, the Potency result in assay [2], in [3], in assay [5], in [11], in [12] and in assay [13] was “inactive” in each case. In addition, the activation in [4] was 30.9% (active). The viability change in assay [5] amounted to 14%.
For the molecule `CCOC(=O)c1cnc2c(cnn2CC)c1NN=C(C)C`, the molecule was called inactive in assay [1], in assay [6], in [7], in [8], in assay [9] and in assay [14]. Besides, the call in assay [10] and in [15] was inactive. For the same molecule, the Potency result in assay [2], in assay [3], in assay [5], in assay [11], in assay [12] and in assay [13] was “inactive” each time. For the same molecule, the activation in assay [4] is -4.75% (inactive). In addition, the viability change in assay [5] was -1.57%.
Regarding `CCN1CCc2nc(N)oc2CC1`, the outcome in assay [1], in [6], in assay [7], in [8], in [9] and in assay [14] was inactive. In addition, the outcome in assay [10] was inactive. For the same molecule, the Potency result in assay [2], in assay [3], in assay [5], in [11] and in [12] was “inactive” throughout. In addition, in assay [4], the activation was 0.875% (inactive). Besides, the viability change in [5] was -0.627%.
Take `O=C(O)CP(=O)(O)O`: the call in assay [1], in assay [6], in [7], in [8], in [9] and in assay [14] was inactive. Besides, the call in [10] was inactive. The Potency entry in assay [2], in [3], in assay [5], in assay [11], in assay [12] and in assay [13] was “inactive” each time. In addition, the viability change in [5] turned out to be 10.3%.
For the molecule `c1cc(CN2CCCCC2)cc(OCCCNc2nc3ccccc3s2)c1`, the molecule was classed as inactive in assay [1], in [6], in assay [7], in assay [9], in [14] and in assay [10]. Moreover, the call in assay [15] was inactive. The Potency result in assay [2], in assay [3], in assay [5] and in assay [11] was “inactive” each time. Further, in assay [5], the viability change is -17%.
As for `CCN(CC)CCNC(=O)c1cc(S(C)(=O)=O)ccc1OC`, the result in assay [1], in assay [6], in [7], in assay [8], in assay [9] and in assay [10] was inactive. Moreover, the Potency result in [2], in [3], in assay [5], in assay [11], in [12] and in [13] was “inactive” each time. Also, the viability change in assay [5] is 10.1%.
In the case of `NCCCNCCSP(=O)(O)O`, the result in assay [1], in assay [6], in [7], in assay [8], in assay [9] and in assay [14] was inactive. The molecule was classed as inactive in [10]. Also, the Potency entry in assay [2], in [3], in [5], in assay [11] and in [12] was “inactive” throughout. Further, the viability change in [5] is 4.69%.
Take `CC(=O)OCC1=C(C(=O)O)N2C(=O)[C@@H](NC(=O)Cc3cccs3)[C@H]2SC1`: the outcome in [1], in assay [6], in assay [7], in assay [8] and in assay [10] was inactive. The Potency entry in assay [2], in assay [3], in assay [5], in assay [11], in assay [12] and in assay [13] was “inactive” throughout. For the same molecule, the activation in [4] is 0.938% (inactive). In addition, the viability change in [5] is 0.396%.
For `COC(=O)C1=C(C)NC(C)=C(C(=O)OC(C)(C)CN(C)CCC(c2ccccc2)c2ccccc2)C1c1cccc([N+](=O)[O-])c1` (stereo not given), the molecule was classed as inactive in [1], in assay [6], in assay [9], in assay [14] and in assay [10]. In addition, the Potency result in [2] was “inactive”.
Take `CC(=O)[C@@]1(O)CC[C@H]2[C@@H]3CCC4=CC(=O)CC[C@]4(C)[C@H]3CC[C@@]21C`: the outcome in [1], in assay [6], in assay [9], in assay [14] and in assay [10] was inactive. Moreover, the Potency result in [2], in assay [3], in [11], in [12] and in [13] was “inactive” in each case.
